About 83,000 compounds went through this panel and 20% of them were active in at least one assay; those are over-represented in the sample as a whole.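 Results are percent growth after 48 hours of single-concentration exposure. 100 means growth as in untreated cells, lower positive values show inhibition; negative values down to -100 show cell death.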 The source made the active and inactive calls.

For 40 molecules, growth results are on record in PubChem BioAssay (NCI).

The test system of this experiment is SK-MEL-2 melanoma. In words: NCI-60 one-dose screen, 48 h (100 = growth as untreated, 0 = no growth, -100 = all killed). Particulars: 10 µM unless noted. Here is the method:
Growth inhibition of the SK-MEL-2 human tumor cell line is measured as a screen for anti-cancer activity. Cells are grown in 96 well plates and exposed to the test compound for 48 hours. Compounds are tested at a single concentration, which is 10^-5 M for most compounds. The reported endpoint is percent growth (GI% or GIPRCNT), where numbers from 0 - 100% represent growth inhibition, and numbers from -100% - 0 represent cell death. For example, a value of 40 represents 60% growth inhibition. A value of 0 means no net growth occurred over the course of the experiment. A value of -40 indicates 40% of cells at the beginning of the experiment died by the end of the experiment. A value of -100 means all cells are dead at the end of the experiment.
NCI-60 Human Tumor Cell Lines Screen was performed using the standard one-dose NCI protocol, which is described in more detail at https://dtp.cancer.gov/discovery_development/nci-60/default.htm.
Compounds with GIPRCNT values below 10 were considered active. Activity score was based on GIPRCNT using the following formula: […]
Score is 0 for GIPRCNT values of 100 or above, 50 for GIPRCNT values of 0, and 100 for GIPRCNT values of -100.
`FC(F)(F)c1ccc2c(c1)n1cnnc1c1nncn21`: the growth was 112% (inactive).

For `CN1CCN(C)c2cncc(Br)c2C1=O`, the growth was 118% (inactive). The value for `CC1(C)CC(=O)C2=C(C1)Nc1cc3c(cc1C2c1ccc(F)cc1)OCO3` (stereo not given) was 91.3% (inactive); that for `Cc1nn2c(-c3nc4ccc(Cl)cc4[nH]3)c(-c3ccc(F)cc3)nc2s1` was 105% (inactive). Under `COc1ccc(Cn2c(Br)c3c(c2-c2cc(OC)c(OC)c(OC)c2)CCc2sc(N)nc2-3)cc1` stands 50.3% (inactive); under `O=C(CCc1nnc2sc(/C=C\c3ccccc3)nn12)c1nc2ccccc2[nH]1`, 98.1% (inactive); under `Cc1ccc(NS(=O)(=O)c2ccc(-c3cnc(C4CC4)o3)cc2)cc1`, 23.9% (inactive).

Turning to `COc1ccc(/C=C/C(=O)N2CCC(O)CC2)cc1OC1CCCC1`, the growth was 107% (inactive).

Turning to `COc1cccc(C2CC(=O)Nc3cc4c(cc32)OCO4)c1OC` (stereo not given), the growth was 88.3% (inactive). Under `CSc1ccc(OC(C)=O)cc1C` stands 92.7% (inactive); under `COc1cc2nc(N3CCC[C@H](NC4=CC(=O)c5ccccc5C4=O)C3)nc(N)c2cc1OC`, 111% (inactive). For the molecule `COc1ccc(C2CC(c3cc(OC)c(OC)c(OC)c3)=NN2c2ccc(S(N)(=O)=O)cc2)cc1` (stereo not given), the growth is 83.2% (inactive). Under `COc1ccc(Nc2nc(NCCNc3ccnc4cc(Cl)ccc34)nc(N3CCOCC3)n2)cc1` stands 78.8% (inactive). `Cc1ccc(C2SCC(=O)N2NC(=O)c2[nH]c3ccc(F)cc3c2-c2ccccc2)cc1` (stereo not given): the growth was 97.6% (inactive). The value for `Cc1c(NCC(=O)Nc2nc3ccccc3[nH]2)c(=O)n(-c2ccccc2)n1C` was 104% (inactive); that for `CCCCCCCC/C=C\CCCCCCCCOc1cccc(CC(=O)NCC[N+]2(C)CCOCC2)c1` was 104% (inactive); that for `O=C1CCC(N2C(=O)c3cccc(NCCOCCOCCNC(=O)c4cc5c(o4)C(=O)c4ccccc4C5=O)c3C2=O)C(=O)N1` (stereo not given) was -27.8% (active). The value for `COc1ccc(OC)c2ncccc12` was 87.5% (inactive); that for `C[C@@H](Oc1cc(-c2cnn(C3CC4(CNC4)C3)c2)cnc1N)c1c(Cl)ccc(F)c1Cl` was 32.6% (inactive).

As to `C(=C\c1ccccc1)/CN1CCN(C(c2ccccc2)c2ccccc2)CC1`, the growth is 104% (inactive). For `C[C@@H](Oc1cc(-c2cnn(C3CC4(CCCNC4)C3)c2)cnc1N)c1c(Cl)ccc(F)c1Cl` (stereo not given in full), the growth was -47.8% (active). Under `Nc1cccc2c(=S)c3ccccc3[nH]c12` stands 87.5% (inactive); under `CCOc1ccc(-c2cnnn2-c2nonc2-n2cccc2)cc1`, 18.3% (inactive); under `COc1cc(/C=C/C(=O)C2=C(/C=C/c3ccc(O)c(OC)c3)NC(=O)NC2c2ccc(O)c(OC)c2)ccc1O` (stereo not given), 105% (inactive). Consider `O=C(COc1ccc(/C=C2\CSc3ccccc3C2=O)cc1)c1ccc(Cl)cc1`, for which the growth is 95.1% (inactive). Under `CCCCc1ccc(C(O)(CCN2CC3CCC(CC3)C2)c2ccccc2)cc1` (stereo not given) stands 98% (inactive). Consider `Cc1c(C)n(CC(O)CNC2CCCCC2C)c2ccccc12` (stereo not given), for which the growth is -49.9% (active). Under `COc1ccc(-c2nc(Nc3ccc(F)cc3)nc(Nc3ccc4c(c3)nc(C)n4Cc3ccccc3)n2)cc1` stands 48.2% (inactive); under `N#Cc1c(-c2cccc(F)c2)cc(-c2ccc(Br)s2)[nH]c1=O`, 60% (inactive). The value for `Cc1cc(=O)c2c(C)ccc(C)c2[nH]1` was 104% (inactive); that for `COc1ccc(NS(=O)(=O)c2ccc(-c3cnc(C4CC4)o3)cc2)cc1` was 46.6% (inactive); that for `CCCCC1COc2cccc3c(SCC(=O)N(C)c4cccc5ccccc45)cc[n+]1c23` (stereo not given) was 102% (inactive). Under `NC(=O)c1cc(I)ccc1NC(=O)COc1ccc(Cl)cc1Cl` stands 79.2% (inactive). Regarding `CCOC(=O)c1c(Cl)c2c(n1Cc1ccc(OC)cc1)-c1oncc1CCC2`, the growth was 103% (inactive).

`CCC(C)Oc1cc(/C=N/NC(=O)c2cnn3c2NC(c2ccccc2)C3)ccc1OC` (stereo not given): the growth is 35.6% (inactive). Under `CCCCCCCC/C=C\CCCCCCCCOc1cccc(CC(=O)NCC[N+]2(C)CCCC2)c1` stands 107% (inactive).

On to `Cc1nc2cc(Nc3nc(NCCO)nc(Nc4ccc(F)cc4)n3)ccc2n1Cc1ccccc1`, for which the growth is 122% (inactive). Under `COc1cc(C(F)(F)F)ccc1-c1cc(-c2ccc(F)cc2)n[nH]1` stands 118% (inactive).

In the case of `O=C1/C(=C/c2ccc([N+](=O)[O-])cc2)Oc2ccc(O)cc21`, the growth was 104% (inactive). The value for `CN(C)C(=S)SCN1C(=O)c2ccc([N+](=O)[O-])cc2S1(=O)=O` was 112% (inactive).
